Data published in PubChem BioAssay (NCI).
Values joined by “and” are separate entries in the source; they are usually repeats but may differ in a detail not shown here. Identical values can stand only once. About 83,000 compounds went through this panel and 20% of them were active in at least one assay; those are over-represented in the sample as a whole.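 Negative percent growth values reflect cell death: -40 means 40% of the cells present at the start died, and -100 means all died.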 Active and inactive are the calls of the source. Rule for the calls: active = growth percent below 10; inactive = the rest.

Legend:
Assay in all cases: NCI-60 one-dose screen, 48 h (100 = growth as untreated, 0 = no growth, -100 = all killed)
Conditions in all cases: 10 µM unless noted
HCT-15 colon = tested on: HCT-15 colon
SNB-19 CNS = tested on: SNB-19 CNS
PC-3 prostate = tested on: PC-3 prostate
UACC-62 melanoma = tested on: UACC-62 melanoma
LOX IMVI melanoma = tested on: LOX IMVI melanoma
SK-MEL-28 melanoma = tested on: SK-MEL-28 melanoma
HT29 colon = tested on: HT29 colon
U251 CNS = tested on: U251 CNS
SK-MEL-5 melanoma = tested on: SK-MEL-5 melanoma
SNB-75 CNS = tested on: SNB-75 CNS

Measured: growth

Cc1cc(N=C(N)c2ccccc2)ccc1OCCCCCCCCn1ccnc1
active: HCT-15 colon 7% | UACC-62 melanoma -3.8% | LOX IMVI melanoma -80.7% | SK-MEL-28 melanoma -68.5%
inactive: SNB-19 CNS 19.3% | PC-3 prostate 27.8%

CN(C)CCOc1ccc(C(=O)C2[C@H](c3ccc(Cl)cc3)[C@@H](c3ccccc3)NC23C(=O)Nc2ccc(Cl)cc23)cc1 (stereo partly specified)
active: HCT-15 colon -91.5% | HT29 colon -93.7% | SNB-19 CNS -96.2% | U251 CNS -82.9% | PC-3 prostate -89.9% | SK-MEL-5 melanoma -98.2% | UACC-62 melanoma -78.3% | LOX IMVI melanoma -96.3% | SK-MEL-28 melanoma -93.4%

COc1ccc(N=Nc2c(N)nn3c(-c4ccc(OC)c(OC)c4)ccnc23)cc1
inactive: HCT-15 colon 91.7% | HT29 colon 68.5% | SNB-19 CNS 74.1% | U251 CNS 69.3% | PC-3 prostate 87.5% | SK-MEL-5 melanoma 77.4% | UACC-62 melanoma 64.3% | LOX IMVI melanoma 86.1% | SK-MEL-28 melanoma 86.4%

CCCCNc1ccc2c3c(cccc13)C(=O)N(c1cccc(-c3nn(-c4ccccc4)cc3-c3nc4ccccc4s3)c1)C2=O
inactive: HCT-15 colon 108% | HT29 colon 114% | SNB-19 CNS 106% | U251 CNS 110% | PC-3 prostate 87.7% | SK-MEL-5 melanoma 96.3% | UACC-62 melanoma 88.3% | LOX IMVI melanoma 94.4% | SK-MEL-28 melanoma 101%

O=C(CSc1nnc(-c2ccc(-c3nc4ccc(Cl)cc4[nH]3)cc2)o1)Nc1ccccc1
inactive: HCT-15 colon 25.2% | HT29 colon 41% | SK-MEL-5 melanoma 13.2%
active: SNB-19 CNS -42.4% | U251 CNS -79.2% | PC-3 prostate -13.6% | UACC-62 melanoma 7.34% | LOX IMVI melanoma -65.6% | SK-MEL-28 melanoma -89.2%

CN1CCc2c(sc3ncnc(N/N=C/c4cccc(Cl)c4Cl)c23)C1
active: HCT-15 colon -14.5% | HT29 colon -12.7% | SNB-19 CNS 4.21% | U251 CNS -96.3% | LOX IMVI melanoma -82.5%
inactive: PC-3 prostate 96% | SK-MEL-5 melanoma 80.7% | UACC-62 melanoma 92.5% | SK-MEL-28 melanoma 103%

CCCn1c(NC(=O)c2cccc(C(N)=O)c2)nc2ccc(CN3CCCCC3)cc21
inactive: HCT-15 colon 67.1% | HT29 colon 91% | SNB-19 CNS 111% | U251 CNS 106% | PC-3 prostate 63.2% | SK-MEL-5 melanoma 102% | UACC-62 melanoma 113% | LOX IMVI melanoma 93.4% | SK-MEL-28 melanoma 106%

O=C(Nc1nc2ccccc2s1)Nc1ccccc1Cl
inactive: HCT-15 colon 94.3% | HT29 colon 98.5% | SNB-19 CNS 70.4% | U251 CNS 55.7% | PC-3 prostate 85.3% | SK-MEL-5 melanoma 95.3% | UACC-62 melanoma 93.8% | LOX IMVI melanoma 79.4% | SK-MEL-28 melanoma 102%

COc1ccc([C@H]2C(C(=O)c3ccc(Cl)cc3)C3(N[C@@H]2c2ccccc2)C(=O)Nc2ccccc23)cc1 (stereo partly specified)
active: HT29 colon 9.82% | UACC-62 melanoma 9.8%
inactive: HCT-15 colon 16.4% | SNB-19 CNS 42.2% | U251 CNS 36.5% | PC-3 prostate 36.9% | SK-MEL-5 melanoma 26% | LOX IMVI melanoma 12.2% | SK-MEL-28 melanoma 49.7%

COc1cc(C=O)ccc1Oc1nc(Nc2ccc(F)cc2)nc(N(C)C)n1
inactive: HCT-15 colon 88.4% and 18.6% | HT29 colon 105% and 69.2% | SNB-19 CNS 87.6% and 68.2% | U251 CNS 85% and 36.5% | PC-3 prostate 90.3% and 61.7% | SK-MEL-5 melanoma 32.3% and 76.3% | UACC-62 melanoma 63% and 85.7% | LOX IMVI melanoma 54.3% | SK-MEL-28 melanoma 99.9% and 84.4%

OC(c1ccccc1)(c1ccccc1)C1CCN(c2ccc3nnc(Cl)n3n2)CC1
inactive: HCT-15 colon 18.1% | HT29 colon 26.8% | SNB-19 CNS 63.3% | U251 CNS 45.9% | PC-3 prostate 16.2% | UACC-62 melanoma 54.5% | LOX IMVI melanoma 38.3% | SK-MEL-28 melanoma 52.2%
active: SK-MEL-5 melanoma -84.6%

O=c1[nH]c2ccccc2cc1COc1ccc(Nc2nccc(-c3ccc(Cl)cc3)n2)cc1
inactive: HCT-15 colon 101% | HT29 colon 105% | U251 CNS 86.5% | PC-3 prostate 106% | SK-MEL-5 melanoma 99.1% | UACC-62 melanoma 94.4% | LOX IMVI melanoma 96% | SK-MEL-28 melanoma 105%

N/C(=N\c1nc2ccccc2s1)NC(=O)Nc1ccccc1[N+](=O)[O-]
active: HCT-15 colon 5.8% | HT29 colon -31.5% | U251 CNS 7.5% | SK-MEL-5 melanoma -21.5%
inactive: SNB-19 CNS 21.1% | PC-3 prostate 29.3% | UACC-62 melanoma 12% | LOX IMVI melanoma 10% | SK-MEL-28 melanoma 51%

O=C(CSc1nc2ccccc2c(=O)[nH]1)NNC(=O)c1ccccc1Cl
inactive: HCT-15 colon 107% | HT29 colon 109% | SNB-19 CNS 92.4% | U251 CNS 96.3% | PC-3 prostate 123% | SK-MEL-5 melanoma 106% | UACC-62 melanoma 110% | LOX IMVI melanoma 102% | SK-MEL-28 melanoma 148%

Cc1ccc(C2CC(c3ccc(S(=O)(=O)NCCNc4nc(N(C)C)nc(N5CCOCC5)n4)cc3)=Nc3c(N)nc(N)nc3N2)cc1 (stereo unspecified)
inactive: HCT-15 colon 44.5% | HT29 colon 17.9% | U251 CNS 50.6% | PC-3 prostate 27.9% | SK-MEL-5 melanoma 34.5% | UACC-62 melanoma 71.1% | LOX IMVI melanoma 17.7% | SK-MEL-28 melanoma 71.1%

COc1ccc(N=Nc2c(N)nn3c(N)c(C#N)c(-c4ccc(C)cc4)nc23)cc1
inactive: HCT-15 colon 47.8% | HT29 colon 66.1% | SNB-19 CNS 89.5% | U251 CNS 74.4% | PC-3 prostate 36.8% | SK-MEL-5 melanoma 55.4% | UACC-62 melanoma 78.5% | LOX IMVI melanoma 50.1% | SK-MEL-28 melanoma 91.1%

COc1c2c(cc3c1C(CCc1ccccc1)N(C)CC3)OCO2 (stereo unspecified)
inactive: PC-3 prostate 12.7%
active: HCT-15 colon 9.64% | HT29 colon -13.3% | SNB-19 CNS 8.54% | U251 CNS -32.5% | SK-MEL-5 melanoma -98.2% | UACC-62 melanoma -24% | LOX IMVI melanoma -92% | SK-MEL-28 melanoma -5.44%

COc1ccc2[nH]cc(-c3cc(N)n4nc(-c5c[nH]c6ccccc56)cc4n3)c2c1
inactive: PC-3 prostate 10.9%
active: HCT-15 colon -79.2% | HT29 colon -63.8% | U251 CNS -68.2% | SK-MEL-5 melanoma -93.2% | UACC-62 melanoma -81% | LOX IMVI melanoma -85.8% | SK-MEL-28 melanoma -99%

COc1ccc(-c2cc(C(=O)OCc3ccc(Br)cc3)nn2-c2ccc(S(C)(=O)=O)cc2)cc1OC
inactive: HCT-15 colon 73.3% | HT29 colon 87.3% | SNB-19 CNS 84.6% | U251 CNS 86.1% | PC-3 prostate 72.1% | SK-MEL-5 melanoma 77.5% | UACC-62 melanoma 72.6% | LOX IMVI melanoma 75.3% | SK-MEL-28 melanoma 102%

C/C(=N\Nc1ccc(S(N)(=O)=O)cc1)c1cnn(-c2cc(=O)[nH]c3ccc(Br)cc23)c1C
inactive: HCT-15 colon 91.2% | HT29 colon 98.8% | SNB-19 CNS 46% | U251 CNS 37.9% | PC-3 prostate 58.3% | SK-MEL-5 melanoma 55% | UACC-62 melanoma 11.4% | LOX IMVI melanoma 38.2% | SK-MEL-28 melanoma 34.7%

O=C1Nc2cc(-c3ccc(NS(=O)(=O)c4ccc(C(F)(F)F)cc4)cc3)ccc2/C1=C/c1ccc[nH]1
inactive: HCT-15 colon 15.8% | HT29 colon 12.2% | SNB-19 CNS 69.9% | U251 CNS 41.1% | PC-3 prostate 31.2% | SK-MEL-5 melanoma 42.7% | UACC-62 melanoma 30.5% | LOX IMVI melanoma 46.1% | SK-MEL-28 melanoma 47.4%

O=C1N/C(=N\c2nccs2)S/C1=C\c1ccc([N+](=O)[O-])cc1
active: SNB-19 CNS 9.41% | U251 CNS 7.89% | SK-MEL-5 melanoma -8.09% | UACC-62 melanoma 2.3% | SK-MEL-28 melanoma 6.49%
inactive: HCT-15 colon 16% | HT29 colon 17.2% | PC-3 prostate 17.6% | LOX IMVI melanoma 12.5%

COc1ccc2[nH]cc(-c3cc4nc(-c5cn(C)c6ncccc56)cc(N)n4n3)c2c1
active: HCT-15 colon -25.1% | HT29 colon -59.1% | U251 CNS -42.4% | SK-MEL-5 melanoma -56.5% | LOX IMVI melanoma -85.3%
inactive: SNB-19 CNS 26% | UACC-62 melanoma 85.9% | SK-MEL-28 melanoma 82.6%

COc1cccc(C(N)=Nc2ccc(OCCCCCCCCn3cncn3)cc2)c1
inactive: HCT-15 colon 11.7% | SNB-75 CNS 60.8% | SNB-19 CNS 24.6% | PC-3 prostate 37.7% | UACC-62 melanoma 27.4% | LOX IMVI melanoma 20% | SK-MEL-28 melanoma 55.3%

CN(C)C(=O)c1cc(-c2ccc3ncnc(N4CCc5cc(F)c(Cl)cc54)c3c2)cnc1N
active: HCT-15 colon -70.8% | HT29 colon -68.6% | SNB-19 CNS -19.8% | U251 CNS -55.7% | PC-3 prostate 0.623% | SK-MEL-5 melanoma -98.9% | UACC-62 melanoma -83.7% | LOX IMVI melanoma -69.3% | SK-MEL-28 melanoma 0.025%

CN(C)CCCc1ccc(Nc2cnn(C)c(=O)c2Cl)cc1
inactive: HCT-15 colon 96.6% | HT29 colon 105% | SNB-19 CNS 103% | U251 CNS 105% | PC-3 prostate 91% | SK-MEL-5 melanoma 93.2% | UACC-62 melanoma 98.9% | LOX IMVI melanoma 101% | SK-MEL-28 melanoma 111%

O=C(N=Nc1c(O)[nH]c2ccc(Cl)cc12)c1ccc2nc(-c3ccc(Cl)cc3)[nH]c2c1
inactive: HCT-15 colon 78.6% | HT29 colon 16.9% | PC-3 prostate 28.1% | SK-MEL-5 melanoma 66.8%
active: U251 CNS -88.3% | UACC-62 melanoma -59% | LOX IMVI melanoma -100% | SK-MEL-28 melanoma -79.3%

Cc1ccc(C(=O)C[n+]2cccc3c4ccccc4ccc32)cc1
active: SK-MEL-5 melanoma -88.8% | LOX IMVI melanoma -24.2%
inactive: HCT-15 colon 56.8% | HT29 colon 12.5% | SNB-19 CNS 25.9% | U251 CNS 17.8% | PC-3 prostate 18.7% | UACC-62 melanoma 32.2% | SK-MEL-28 melanoma 44.5%

O=C1c2cccc3c(N4CCN(c5ccccc5)CC4)ccc(c23)C(=O)N1c1cccc(-c2nn(-c3ccccc3)cc2-c2nc3ccccc3s2)c1
inactive: HCT-15 colon 112% | HT29 colon 116% | SNB-19 CNS 100% | U251 CNS 100% | PC-3 prostate 85.9% | SK-MEL-5 melanoma 99% | UACC-62 melanoma 91.4% | LOX IMVI melanoma 94.5% | SK-MEL-28 melanoma 104%
